PubChem BioAssay (NCI)
This is part of a sample that, as a whole, favours compounds with a hit. Of some 83,000 tested, about 20% had one in any assay.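 Plates (96-well) were seeded with cells, treated with compound at one concentration, and incubated for 48 hours before percent growth was determined.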 Unmarked numbers belong to inactive results. The source made the active and inactive calls. Rule for the calls: active = growth percent below 10; inactive = the rest.

Key:
Assay in all cases: NCI-60 one-dose screen, 48 h (100 = growth as untreated, 0 = no growth, -100 = all killed)
Details in all cases: 10 µM unless noted
NCI-H23 lung = tested on: NCI-H23 lung
NCI-H226 lung = tested on: NCI-H226 lung
NCI-H322M lung = tested on: NCI-H322M lung
HOP-62 NSCLC = tested on: HOP-62 NSCLC
NCI-H460 lung = tested on: NCI-H460 lung
HOP-92 NSCLC = tested on: HOP-92 NSCLC
NCI-H522 lung = tested on: NCI-H522 lung
A549/ATCC NSCLC = tested on: A549/ATCC NSCLC
786-0 renal = tested on: 786-0 renal
DU-145 prostate = tested on: DU-145 prostate
K-562 leukemia = tested on: K-562 leukemia
MALME-3M melanoma = tested on: MALME-3M melanoma
MDA-MB-231 breast = tested on: MDA-MB-231 breast
SF-268 CNS = tested on: SF-268 CNS
SF-295 CNS = tested on: SF-295 CNS
SF-539 CNS = tested on: SF-539 CNS
UACC-257 melanoma = tested on: UACC-257 melanoma
M14 melanoma = tested on: M14 melanoma
RXF 393 renal = tested on: RXF 393 renal
COLO 205 colon = tested on: COLO 205 colon

| Compound | growth (NCI-H23 lung) | growth (NCI-H226 lung) | growth (NCI-H322M lung) [%] | growth (HOP-62 NSCLC) | growth (NCI-H460 lung) | growth (HOP-92 NSCLC) | growth (NCI-H522 lung) | growth (A549/ATCC NSCLC) | growth (786-0 renal) | growth (DU-145 prostate) | growth (K-562 leukemia) | growth (MALME-3M melanoma) | growth (MDA-MB-231 breast) | growth (SF-268 CNS) | growth (SF-295 CNS) | growth (SF-539 CNS) | growth (UACC-257 melanoma) | growth (M14 melanoma) | growth (RXF 393 renal) | growth (COLO 205 colon) |
| --- | --- | --- | --- | --- | --- | --- | --- | --- | --- | --- | --- | --- | --- | --- | --- | --- | --- | --- | --- | --- |
| O=C1NC(=O)C(=Cc2cn(Cc3ccccn3)c3ccccc23)C(=O)N1 | 103% | 79.7% | 105 | 92.7% | 11.9% | 95.8% | 92.6% | 76.3% | 100% | 110% | 76.4% | 101% | 108% | 93.7% | 79.5% | 94.5% | 103% | – | – | – |
| NC(=O)c1cccc(-c2ccccc2N2CCCCC2)c1 | 103% | 98.9% | 91 | 99.5% | 108% | 103% | 85.7% | 99.1% | 85.3% | 99.8% | 85.1% | 80.8% | 100% | 94% | 89.4% | 97.8% | 99.3% | 94.6% | – | – |
| CC1(C)NCCC[C@]2(C)[C@H]3CC=C4[C@@H]5C[C@@](C)(CO)CC[C@]5(C)CC[C@@]4(C)[C@]3(C)CC[C@@H]12 | 81.3% | 83.9% | 81.7 | 88.8% | 4.29% (active) | 38.3% | 73.8% | 51% | 55.5% | 75.6% | 9.28% (active) | 57% | 58% | 67.1% | 64.1% | 64.6% | 55.1% | 33.6% | 57.8% | – |
| COc1ccncc1C#Cc1cncc(C(=O)Nc2ccc(CN3CCN(C)CC3)c(C(F)(F)F)c2)c1 | 28% | 3.6% (active) | 37.3 | 38.9% | 8.17% (active) | -2.19% (active) | 30.9% | 36.9% | 46.9% | 35.4% | 5.84% (active) | -28% (active) | 9.91% (active) | 39.8% | 49.7% | 1.56% (active) | 46.5% | -3.19% (active) | – | – |
| O=C1/C(=C\c2cn(Cc3ccccc3)c3ccc(Br)cc23)c2ccccc2N1c1c(Cl)cccc1Cl | 96.9% | 91.6% | 96.8 | 98.5% | 107% | 57.1% | 80.7% | 90.5% | 99.2% | 127% | 109% | 109% | 98% | 113% | 98.5% | 103% | 102% | 105% | 101% | – |
| CC1=CC[C@@H]2CC[C@]3(C)[C@H](CC[C@@H]4[C@@]5(C)CCCNC(C)(C)[C@@H]5CC[C@]43C)[C@H]2[C@@H]1C | 63.1% | 107% | 20.7 | 105% | -70.4% (active) | 23.8% | 96.1% | -14% (active) | -72.5% (active) | -7.26% (active) | – | 3.21% (active) | -7.94% (active) | 40.2% | -35.2% (active) | 77.5% | 76.7% | 15.5% | – | -93.5% (active) |
| COc1cc(NCCN(CC(C)C)C2CCCC2)c2ncccc2c1 | 81.1% | 92% | 118 | 82.9% | 95.7% | 95.9% | 78.1% | 81.7% | 98.1% | 104% | 99% | 126% | 79% | 86% | 94.1% | 98.3% | 91.5% | 102% | – | – |
| CN1CCN(C(=O)[C@]2(C)CC[C@]3(C)CC[C@]4(C)C(=CC(=O)[C@@H]5[C@@]6(C)CCC(=O)NC(C)(C)[C@@H]6CC[C@]54C)[C@@H]3C2)CC1 | 100% | 91.8% | 107 | 89.2% | 102% | 64.7% | 90.6% | 94.4% | 93.5% | 97.6% | – | 95.9% | 107% | 94.3% | 98.3% | 92% | 103% | 105% | – | 110% |
| CCOC(=O)c1c(SC)nn(-c2cc(=O)[nH]c3ccc(Br)cc23)c1N | 96% | 99.2% | 106 | 89.7% | 87.8% | 95.8% | 95.1% | 98.1% | 97.6% | 94.6% | – | 105% | 110% | 90.7% | 107% | 102% | 112% | 109% | – | 98.2% |
| COc1ccc(/C=C/C(=O)c2ccc(Nc3ncnc4ccccc34)cc2)cc1OC | 73.3% | 104% | 92.4 | 92.8% | 83.8% | 74% | 92.7% | 68.3% | 79.2% | 83.1% | – | 101% | 72.1% | 68.1% | 79.6% | 98.1% | 98.6% | 64.7% | – | 109% |
| C=C1C(=O)O[C@H]2[C@H]1CC/C(CNC(=O)/C=C/c1ccccc1F)=C\CC[C@@]1(C)O[C@@H]21 | 64.8% | 71.9% | 73.9 | 74.5% | 56.2% | -28.2% (active) | -73.5% (active) | 52.9% | -58.4% (active) | 4.9% (active) | 2.05% (active) | -43.9% (active) | 16.9% | 47.4% | 75.1% | -50.4% (active) | -6.45% (active) | -32.5% (active) | -90.5% (active) | – |
| COc1cc(Nc2cc(O)c3c(=O)cc(-c4ccccc4)oc3c2)cc(OC)c1 | 35.9% | 67.7% | 44.1 | 35.5% | 7.62% (active) | 79.5% | -35.3% (active) | 25.9% | 45.4% | 20% | 13.1% | 73.6% | 15.9% | 48.2% | 33.5% | -35.2% (active) | 77.9% | 28.4% | – | – |
| CN1CCN(c2cc(F)c(NC3=C(Cl)C(=O)c4ncccc4C3=O)c(F)c2)CC1 | -61.2% (active) | 85.3% | 102 | 83.3% | 9.91% (active) | -79.9% (active) | -59.7% (active) | 74.6% | -72% (active) | -67.6% (active) | -0.834% (active) | -96.1% (active) | -32% (active) | 48.7% | 78.8% | -25.1% (active) | -62.2% (active) | -40.5% (active) | – | – |
| Cc1ccc(C(c2c(O)c3cc(Br)ccc3[nH]c2=O)c2c(O)c3cc(Br)ccc3[nH]c2=O)cc1 | 86.7% | 74% | 96.7 | 77% | 89.5% | 74.1% | 77.8% | 89.5% | 92.6% | 102% | – | 91% | 70.5% | 87.1% | 75.6% | 91.2% | 98.3% | 93.3% | – | 111% |
| C=C(C)[C@@H]1CC[C@]2(CO)CC[C@]3(C)[C@H](CC[C@@H]4[C@@]5(C)CCCNC(C)(C)[C@@H]5CC[C@]43C)[C@@H]12 | 62.6% | 84.4% | 69.8 | 79% | -54.4% (active) | 82% | 64.2% | 44.9% | 30.2% | 49.5% | -26.6% (active) | -65.4% (active) | 46.8% | 61.2% | 40.4% | 34.3% | -8.72% (active) | -49.8% (active) | 48.4% | – |
| O=C1Nc2c(ccc(Cl)c2Cl)/C1=C/c1ccc(F)cc1 | 87.2% | 84.8% | 93.9 | 89.3% | 97.8% | 42.1% | 76.4% | 41.1% | 76.7% | 113% | 85% | 105% | 83.6% | 88.8% | 109% | 94.8% | 97.9% | 93.9% | – | – |
| O=C(Nc1ccc(F)cc1)c1c(NC(=O)C(F)(F)F)sc2c1CCCCC2 | -5.63% (active) | -6.78% (active) | 11 | -23.5% (active) | 2.16% (active) | -28.5% (active) | 2.42% (active) | 5.88% (active) | -10.4% (active) | 16.9% | 6.57% (active) | -21.1% (active) | -20.4% (active) | 4.27% (active) | -42.4% (active) | -0.67% (active) | -23.9% (active) | -3.37% (active) | – | – |
